target: AgAbp1; assay: SPOT peptide array binding signal intensity (averaged, normalized) (arbitrary units (background-subtracted, floor 0; scale differs between SH3 domains)); higher = stronger binding of the SH3 domain to the peptide
Summary of the method: (§1)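 Peptides were synthetic 15-mers on cellulose membranes, with every cysteine replaced by serine. They were incubated overnight at 4°C with GST-SH3 domains from four yeast species at 10 μg/ml in TBS-based blocking buffer. Binding signal, the replicate-averaged normalized and background-subtracted spot intensity, is in arbitrary units that differ between domains.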

Binder	SPOT peptide array binding signal intensity
GATNNAPTLPKRKNP	94.5

target: AgBbc1; assay: as above
Summary of the method: as §1

Binder	SPOT peptide array binding signal intensity
GATNNAPTLPKRKNP	80.5

target: AgBem1-D1; assay: as above
Summary of the method: as §1

Binder	SPOT peptide array binding signal intensity
GATNNAPTLPKRKNP	15

target: AgBzz1-D1; assay: as above
Summary of the method: as §1

Binder	SPOT peptide array binding signal intensity
GATNNAPTLPKRKNP	60.2

target: AgBzz1-D2; assay: as above
Summary of the method: as §1

Binder	SPOT peptide array binding signal intensity
GATNNAPTLPKRKNP	21

target: AgCyk3; assay: as above
Summary of the method: as §1

Binder	SPOT peptide array binding signal intensity
GATNNAPTLPKRKNP	≤ 0

target: AgFus1; assay: as above
Summary of the method: as §1

Binder	SPOT peptide array binding signal intensity
GATNNAPTLPKRKNP	15.5

target: AgHof1; assay: as above
Summary of the method: as §1

Binder	SPOT peptide array binding signal intensity
GATNNAPTLPKRKNP	32.9

target: AgHse1; assay: as above
Summary of the method: as §1

Binder	SPOT peptide array binding signal intensity
GATNNAPTLPKRKNP	≤ 0

target: AgLsb1; assay: as above
Summary of the method: as §1

Binder	SPOT peptide array binding signal intensity
GATNNAPTLPKRKNP	11.4

target: AgLsb4; assay: as above
Summary of the method: as §1

Binder	SPOT peptide array binding signal intensity
GATNNAPTLPKRKNP	2730

target: AgMyo5; assay: as above
Summary of the method: as §1

Binder	SPOT peptide array binding signal intensity
GATNNAPTLPKRKNP	≤ 0

target: AgNbp2; assay: as above
Summary of the method: as §1

Binder	SPOT peptide array binding signal intensity
GATNNAPTLPKRKNP	7.25

target: AgRvs167; assay: as above
Summary of the method: as §1

Binder	SPOT peptide array binding signal intensity
GATNNAPTLPKRKNP	47.3

target: AgSho1; assay: as above
Summary of the method: as §1

Binder	SPOT peptide array binding signal intensity
GATNNAPTLPKRKNP	3.75

target: AgSla1-D1-D2; assay: as above
Summary of the method: as §1

Binder	SPOT peptide array binding signal intensity
GATNNAPTLPKRKNP	7

target: AgSla1-D3; assay: as above
Summary of the method: as §1

Binder	SPOT peptide array binding signal intensity
GATNNAPTLPKRKNP	0.75

target: CaAbp1-D1; assay: as above
Summary of the method: as §1

Binder	SPOT peptide array binding signal intensity
GATNNAPTLPKRKNP	131

target: CaAbp1-D2; assay: as above
Summary of the method: as §1

Binder	SPOT peptide array binding signal intensity
GATNNAPTLPKRKNP	155

target: CaBbc1; assay: as above
Summary of the method: as §1

Binder	SPOT peptide array binding signal intensity
GATNNAPTLPKRKNP	532

target: CaBem1-D1; assay: as above
Summary of the method: as §1

Binder	SPOT peptide array binding signal intensity
GATNNAPTLPKRKNP	6

target: CaBzz1-D1; assay: as above
Summary of the method: as §1

Binder	SPOT peptide array binding signal intensity
GATNNAPTLPKRKNP	232

target: CaBzz1-D2; assay: as above
Summary of the method: as §1

Binder	SPOT peptide array binding signal intensity
GATNNAPTLPKRKNP	≤ 0

target: CaCyk3; assay: as above
Summary of the method: as §1

Binder	SPOT peptide array binding signal intensity
GATNNAPTLPKRKNP	2.75

target: CaFus1; assay: as above
Summary of the method: as §1

Binder	SPOT peptide array binding signal intensity
GATNNAPTLPKRKNP	≤ 0

target: CaHof1; assay: as above
Summary of the method: as §1

Binder	SPOT peptide array binding signal intensity
GATNNAPTLPKRKNP	1.25

target: CaHse1; assay: as above
Summary of the method: as §1

Binder	SPOT peptide array binding signal intensity
GATNNAPTLPKRKNP	2.25

target: CaLsb1; assay: as above
Summary of the method: as §1

Binder	SPOT peptide array binding signal intensity
GATNNAPTLPKRKNP	0.5

target: CaLsb4; assay: as above
Summary of the method: as §1

Binder	SPOT peptide array binding signal intensity
GATNNAPTLPKRKNP	4150

target: CaMyo5; assay: as above
Summary of the method: as §1

Binder	SPOT peptide array binding signal intensity
GATNNAPTLPKRKNP	3

target: CaNbp2; assay: as above
Summary of the method: as §1

Binder	SPOT peptide array binding signal intensity
GATNNAPTLPKRKNP	≤ 0

target: CaRvs167; assay: as above
Summary of the method: as §1

Binder	SPOT peptide array binding signal intensity
GATNNAPTLPKRKNP	125

target: CaRvs167-3; assay: as above
Summary of the method: as §1

Binder	SPOT peptide array binding signal intensity
GATNNAPTLPKRKNP	3.25

target: CaSho1; assay: as above
Summary of the method: as §1

Binder	SPOT peptide array binding signal intensity
GATNNAPTLPKRKNP	≤ 0

target: CaSla1-D1-D2; assay: as above
Summary of the method: as §1

Binder	SPOT peptide array binding signal intensity
GATNNAPTLPKRKNP	47

target: CaSla1-D3; assay: as above
Summary of the method: as §1

Binder	SPOT peptide array binding signal intensity
GATNNAPTLPKRKNP	≤ 0

target: ScAbp1; assay: as above
Summary of the method: as §1

Binder	SPOT peptide array binding signal intensity
GATNNAPTLPKRKNP	120

target: ScBbc1; assay: as above
Summary of the method: as §1

Binder	SPOT peptide array binding signal intensity
GATNNAPTLPKRKNP	7.12

target: ScBem1-D1; assay: as above
Summary of the method: as §1

Binder	SPOT peptide array binding signal intensity
GATNNAPTLPKRKNP	≤ 0

target: ScBzz1-D1; assay: as above
Summary of the method: as §1

Binder	SPOT peptide array binding signal intensity
GATNNAPTLPKRKNP	10.5

target: ScBzz1-D2; assay: as above
Summary of the method: as §1

Binder	SPOT peptide array binding signal intensity
GATNNAPTLPKRKNP	12.5

target: ScCyk3; assay: as above
Summary of the method: as §1

Binder	SPOT peptide array binding signal intensity
GATNNAPTLPKRKNP	≤ 0

target: ScFus1; assay: as above
Summary of the method: as §1

Binder	SPOT peptide array binding signal intensity
GATNNAPTLPKRKNP	6.5

target: ScHof1; assay: as above
Summary of the method: as §1

Binder	SPOT peptide array binding signal intensity
GATNNAPTLPKRKNP	0.25

target: ScHse1; assay: as above
Summary of the method: as §1

Binder	SPOT peptide array binding signal intensity
GATNNAPTLPKRKNP	27.2

target: ScLsb1; assay: as above
Summary of the method: as §1

Binder	SPOT peptide array binding signal intensity
GATNNAPTLPKRKNP	242

target: ScLsb2; assay: as above
Summary of the method: as §1

Binder	SPOT peptide array binding signal intensity
GATNNAPTLPKRKNP	3.5

target: ScLsb3; assay: as above
Summary of the method: as §1

Binder	SPOT peptide array binding signal intensity
GATNNAPTLPKRKNP	4610

target: ScLsb4; assay: as above
Summary of the method: as §1

Binder	SPOT peptide array binding signal intensity
GATNNAPTLPKRKNP	2740

target: ScMyo3; assay: as above
Summary of the method: as §1

Binder	SPOT peptide array binding signal intensity
GATNNAPTLPKRKNP	≤ 0

target: ScMyo5; assay: as above
Summary of the method: as §1

Binder	SPOT peptide array binding signal intensity
GATNNAPTLPKRKNP	≤ 0

target: ScNbp2; assay: as above
Summary of the method: as §1

Binder	SPOT peptide array binding signal intensity
GATNNAPTLPKRKNP	4.5

target: ScPex13; assay: as above
Summary of the method: as §1

Binder	SPOT peptide array binding signal intensity
GATNNAPTLPKRKNP	182

target: ScRvs167; assay: as above
Summary of the method: as §1

Binder	SPOT peptide array binding signal intensity
GATNNAPTLPKRKNP	960

target: ScSho1; assay: as above
Summary of the method: as §1

Binder	SPOT peptide array binding signal intensity
GATNNAPTLPKRKNP	≤ 0

target: ScSla1-D1-D2; assay: as above
Summary of the method: as §1

Binder	SPOT peptide array binding signal intensity
GATNNAPTLPKRKNP	20.8

target: ScSla1-D3; assay: as above
Summary of the method: as §1

Binder	SPOT peptide array binding signal intensity
GATNNAPTLPKRKNP	≤ 0

target: SpAbp1-D1; assay: as above
Summary of the method: as §1

Binder	SPOT peptide array binding signal intensity
GATNNAPTLPKRKNP	102

target: SpBbc1; assay: as above
Summary of the method: as §1

Binder	SPOT peptide array binding signal intensity
GATNNAPTLPKRKNP	1

target: SpBzz1-D1; assay: as above
Summary of the method: as §1

Binder	SPOT peptide array binding signal intensity
GATNNAPTLPKRKNP	286

target: SpBzz1-D2; assay: as above
Summary of the method: as §1

Binder	SPOT peptide array binding signal intensity
GATNNAPTLPKRKNP	0.25

target: SpCyk3; assay: as above
Summary of the method: as §1

Binder	SPOT peptide array binding signal intensity
GATNNAPTLPKRKNP	≤ 0

target: SpHof1; assay: as above
Summary of the method: as §1

Binder	SPOT peptide array binding signal intensity
GATNNAPTLPKRKNP	2.75

target: SpHof1-2; assay: as above
Summary of the method: as §1

Binder	SPOT peptide array binding signal intensity
GATNNAPTLPKRKNP	0.625

target: SpHof1-3; assay: as above
Summary of the method: as §1

Binder	SPOT peptide array binding signal intensity
GATNNAPTLPKRKNP	65.5

target: SpHse1; assay: as above
Summary of the method: as §1

Binder	SPOT peptide array binding signal intensity
GATNNAPTLPKRKNP	11

target: SpLsb1; assay: as above
Summary of the method: as §1

Binder	SPOT peptide array binding signal intensity
GATNNAPTLPKRKNP	118

target: SpLsb4; assay: as above
Summary of the method: as §1

Binder	SPOT peptide array binding signal intensity
GATNNAPTLPKRKNP	6350

target: SpMyo1; assay: as above
Summary of the method: as §1

Binder	SPOT peptide array binding signal intensity
GATNNAPTLPKRKNP	≤ 0

target: SpNbp2; assay: as above
Summary of the method: as §1

Binder	SPOT peptide array binding signal intensity
GATNNAPTLPKRKNP	2

target: SpPex13; assay: as above
Summary of the method: as §1

Binder	SPOT peptide array binding signal intensity
GATNNAPTLPKRKNP	3.5

target: SpRvs167; assay: as above
Summary of the method: as §1

Binder	SPOT peptide array binding signal intensity
GATNNAPTLPKRKNP	1270

target: SpSla1-D1-D2; assay: as above
Summary of the method: as §1

Binder	SPOT peptide array binding signal intensity
GATNNAPTLPKRKNP	7

target: SpSla1-D3; assay: as above
Summary of the method: as §1

Binder	SPOT peptide array binding signal intensity
GATNNAPTLPKRKNP	15

From the supplement of paper PMC4466140
